The structures appear in SMILES notation. Where “and” joins values, the source holds several entries; their conditions need not be identical. Identical values can stand only once. Results filed as inconclusive are left out. A number with no mark means an inactive call. Calls of active or inactive are those of the source. The call rests on the fitted dose curve; in most records, active means well fitted inhibition curve with a large enough effect; inconclusive means small, poorly fitted or top-dose-only effect; inactive means flat fitted curve, though single readings scatter.

Experiment [1] relates to NIH3T3. The experiment is described as follows: Cytotoxic Profiling of Annotated Libraries Using Quantitative High-Throughput Screening (AID 1296008). The following applies: Five cell lines viability, CellTiter-Glo ATP luminescence, 48-72 h; max response: hits give low values. In a few lines:
(§1)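 Cytotoxicity was measured as CellTiter-Glo ATP luminescence, read after 10 min at room temperature. Compound treatment of the cells lasted 48 or 72 hr at 37 degrees Celsius in a qHTS format.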
In general terms: Cellular ATP, detected with luciferase, serves as a proxy for viable cell number.

The subject of the next experiment is KB-3-1. Described as above. To be noted: Five cell lines viability, CellTiter-Glo ATP luminescence, 48-72 h; max response: hits give low values. In a few lines:
as §1

In another experiment the test system is HEK293T. As to the kind of experiment: qHTS assay to identify novel small-molecules to repurpose for Merkel cell carcinoma treatment (AID 1296009). To be noted: MCC and control cell lines, CellTiter-Glo viability, 72 h; at 44.8 µM (top of the series) unless noted. The method in brief: (§2)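 After compound transfer in DMSO, plates were kept 72 hr at 37 degree celsius. Luminescent ATP signal from CellTiter-Glo served as viability measure, normalized against DMSO and no-cell controls.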

Experiment [2] concerns NIH3T3. Described as above. To be noted: MCC and control cell lines, CellTiter-Glo viability, 72 h; at 44.8 µM (top of the series) unless noted. The method in brief:
as §2

The next experiment concerns MCC-13. The experiment is described as above. The following applies: MCC and control cell lines, CellTiter-Glo viability, 72 h; series mostly up to 46 µM. In a few lines: as §2
A further experiment concerns MKL-1. The description is as above. To be noted: MCC and control cell lines, CellTiter-Glo viability, 72 h; series mostly up to 46 µM. In a few lines: as §2
In another experiment the test system is MKL-2. The description is as above. To be noted: MCC and control cell lines, CellTiter-Glo viability, 72 h; series mostly up to 46 µM. In a few lines:
as §2

The subject of a further experiment is UISO. The description is as above. The following applies: MCC and control cell lines, CellTiter-Glo viability, 72 h; series mostly up to 46 µM. In a few lines: as §2
For another experiment, the system named is MCC-26. The experiment is described as above. To be noted: MCC and control cell lines, CellTiter-Glo viability, 72 h; series mostly up to 46 µM. In a few lines: as §2
The next experiment has as its system HACAT. The experiment is described as above. The following applies: MCC and control cell lines, CellTiter-Glo viability, 72 h; at 44.8 µM (top of the series) unless noted. In a few lines: as §2
Further: nearly all actives have a fitted effect of over 60% in size.
On the % scale 0 is the no-effect control and ±100 the full control effect; potency means the concentration at half of the fitted maximal effect.

Take `COc1cc(CNC(=O)CCCC/C=C/C(C)C)ccc1O`: the max response with NIH3T3 [1] is -2.4%.

Regarding `CCNc1nc2c(ncn2[C@H]2C[C@H](O)[C@@H](CO)O2)c(=O)[nH]1`, the compound was called inactive in the experiment on KB-3-1, in the experiment with NIH3T3 [1], with HEK293T and in the experiment on NIH3T3 [2].

Take `CN(C)c1ccc(N=NS(=O)(=O)O)cc1`: the max response in the experiment with KB-3-1 was -10.4%; with NIH3T3 [1] it was 2.87%. In the experiment on MCC-13, the Potency result was “inactive”. The Potency is 5.12 µM (active) with MKL-1 and 6.44 µM (active) in the experiment on MKL-2.

On to `CCC1C(=O)OCC1Cc1cncn1C` (stereo unspecified), for which the max response in the experiment on KB-3-1 was -11.4%; with NIH3T3 [1], -5.1%. The Potency entry with MCC-13, with MKL-1, in the experiment with MKL-2 and with UISO was “inactive” throughout.

Consider `CCOc1ccc2nc(S(N)(=O)=O)sc2c1`, for which, in the experiment with KB-3-1, the max response was 8.76%. Further, the compound was classed as inactive in the experiment on NIH3T3 [1] and in the experiment on NIH3T3 [2]. Moreover, the Potency entry in the experiment on MCC-13, in the experiment on MCC-26, with MKL-1 and with MKL-2 was “inactive” in each case.

For `O=C(/C=C/c1ccccc1)NCCO`, the max response in the experiment on KB-3-1 was 9.29%; with NIH3T3 [1], 3.14%. The Potency result in the experiment with MCC-13, in the experiment on MKL-1, with MKL-2 and with UISO was “inactive” each time.

Turning to `c1ccc2sc(SSc3nc4ccccc4s3)nc2c1`, the max response in the experiment on KB-3-1 is 18.6%; with NIH3T3 [1], 3.25%. Moreover, the Potency result in the experiment on MCC-13, in the experiment on MKL-1, in the experiment on MKL-2 and in the experiment on UISO was “inactive” in each case.

Regarding `CCN(CC)CCCCNc1ncc2cc(-c3c(Cl)cccc3Cl)c(NC(=O)NC(C)(C)C)nc2n1`, the Potency in the experiment with NIH3T3 [1] was 1.16 µM (active).

For the compound `Nc1nc2ccc([N+](=O)[O-])cc2s1`, the max response in the experiment on KB-3-1 is -15.7%. Further, the Potency entry in the experiment on MCC-13, in the experiment on MCC-26, with MKL-1 and in the experiment on MKL-2 was “inactive” each time.

Take `CCCCN(CC)c1nc(C)nc2c1c(C)cn2-c1c(C)cc(C)cc1C`: the max response with NIH3T3 [1] was -2.65%.

For the compound `Clc1ccccc1-c1nc(-c2ccncc2)no1`, the max response in the experiment with KB-3-1 was 12%. Also, the compound was classed as inactive in the experiment with HACAT. In addition, the Potency entry in the experiment with MCC-13, in the experiment with MCC-26, in the experiment with MKL-1, in the experiment on MKL-2 and in the experiment with UISO was “inactive” in each case.

Take `O=C(O)Cc1cccc(-c2cc(CCCCCCc3ccc(O[C@H]4O[C@H](CO)[C@@H](O)[C@H](O)[C@@H]4O)c(-c4cccc(CC(=O)O)c4)c3)ccc2O[C@H]2O[C@H](CO)[C@@H](O)[C@H](O)[C@@H]2O)c1`: in the experiment with KB-3-1, the result was inactive. For the same compound, the max response in the experiment with NIH3T3 [1] is 2.37%. Also, the activity change, negative = cytotoxicity in the experiment with MCC-13 was 9.04% [at 0.597 µM]; in the experiment on MKL-1, 6.03% [at 0.597 µM]; in the experiment with MKL-2 it was 5.84% [at 0.597 µM]; with UISO, 19.7% [at 0.597 µM].

For the compound `CCCC(=O)OC[C@@H](OC(=O)CCC)[C@@H](OC(=O)CCC)[C@H](Cn1c2nc(=O)[nH]c(=O)c-2nc2cc(C)c(C)cc21)OC(=O)CCC`, the max response with KB-3-1 is 23.7%. Moreover, the result with NIH3T3 [1] and in the experiment on NIH3T3 [2] was inactive. Further, the Potency result in the experiment on MCC-13 and in the experiment with MCC-26 was “inactive” throughout. The values for the Potency with MKL-1 and in the experiment on MKL-2 were 6.68 µM (active) and 3.35 µM (active), respectively.

Consider `COc1ccc(-c2cc(=S)ss2)cc1`, for which, in the experiment with KB-3-1, the max response was 24%. For the same compound, the call in the experiment on NIH3T3 [1], with HACAT and in the experiment with NIH3T3 [2] was inactive. Moreover, the Potency result in the experiment on MCC-13 was “inactive”. Also, the Potency with MKL-1 is 26.6 µM (active).

For `CC(=O)SCC(CC(=O)c1ccc(C)cc1)C(=O)O` (stereo unspecified), the call with KB-3-1 and with HEK293T was inactive. Besides, the max response with NIH3T3 [1] is -1.54%. For the same compound, the Potency result with MCC-13, in the experiment with MKL-1, with MKL-2 and in the experiment on UISO was “inactive” each time.

`C/C(=N\O)c1ccc(OCC(=O)N2CCCCC2)cc1`: the outcome with KB-3-1 was inactive. Also, the max response with NIH3T3 [1] is -0.0363%. In addition, the Potency entry with MCC-13, in the experiment on MKL-1, in the experiment on MKL-2 and with UISO was “inactive” each time.

Turning to `Cc1ccc2c(n1)Oc1ccc(C(C)C(=O)OCC(=O)N(C)C)cc1C2` (stereo unspecified), the max response with KB-3-1 was -21.6% and -9.27%; in the experiment on NIH3T3 [1] it was -8.07% and -9.75%. The call in the experiment with HEK293T was inactive. Further, the Potency entry in the experiment on MCC-13, in the experiment on MKL-1, in the experiment on MKL-2 and in the experiment on UISO was “inactive” throughout.

Take `COc1cc2c3cc1Oc1cc(ccc1O)C[C@@H]1c4c(cc(OC)c(O)c4Oc4ccc(cc4)C[C@@H]3N(C)CC2)CC[N+]1(C)C`: the max response with KB-3-1 is -2.77%; in the experiment with NIH3T3 [1], 4.48%. Moreover, the compound was classed as inactive in the experiment with HEK293T. For the same compound, the Potency result in the experiment on MCC-13, with MKL-1, with MKL-2 and in the experiment on UISO was “inactive” throughout.

With `CCCCCCCCCCCCCCCCCC(=O)O`, the max response in the experiment on NIH3T3 [1] is -5.96%. Besides, the result with HACAT and in the experiment on HEK293T was inactive. In addition, the Potency entry with MCC-13, in the experiment on MCC-26, in the experiment with MKL-1, with MKL-2 and in the experiment on UISO was “inactive” throughout.

Turning to `CC1(C)S[C@@H]2[C@H](NC(=O)[C@H](N)c3ccc(O)cc3)C(=O)N2[C@H]1C(=O)O`, the max response in the experiment with KB-3-1 was 11.9% and 8.22%. Besides, the compound was called inactive in the experiment with NIH3T3 [1], in the experiment on HEK293T and in the experiment with NIH3T3 [2].

For the compound `c1ccc2sc(SN3CCOCC3)nc2c1`, the max response in the experiment on NIH3T3 [1] was 0.685%. Moreover, the outcome in the experiment on HACAT and with HEK293T was inactive. In addition, the Potency entry in the experiment with MCC-13, with MCC-26, with MKL-1, with MKL-2 and in the experiment with UISO was “inactive” throughout.

Take `Cc1c(C(=O)O)c(O)cc2c1C(=O)c1c(O)c([C@@H]3O[C@H](CO)[C@@H](O)[C@H](O)[C@H]3O)c(O)c(O)c1C2=O`: the figures for the max response in the experiment with KB-3-1 and with NIH3T3 [1] were -19.3% and -21.1%, respectively. In addition, the Potency result in the experiment on MCC-13, in the experiment with MKL-1, with MKL-2 and in the experiment on UISO was “inactive” in each case.

On to `CN1[C@@H]2CC[C@H]1CC(OC(c1ccccc1)c1ccccc1)C2` (stereo partly specified), for which the max response in the experiment on NIH3T3 [1] was -0.104%. In addition, the outcome in the experiment with HACAT was inactive.

As for `Cc1ccc(C(=O)c2ccc(CC(=O)O)n2C)cc1`, the max response in the experiment with KB-3-1 was -6.96%; in the experiment with NIH3T3 [1] it was 0.61%. Moreover, the Potency result with MCC-13, with MKL-1, with MKL-2 and with UISO was “inactive” in each case.

As to `Cc1c(Nc2ncccc2C(=O)O)cccc1C(F)(F)F`, the max response is -9.8% in the experiment with KB-3-1 and -21.5% with NIH3T3 [1]. Further, the Potency result in the experiment with MCC-13, in the experiment with MCC-26, in the experiment on MKL-1, with MKL-2 and in the experiment with UISO was “inactive” throughout.

As for `CC(C(=O)O)c1ccc2c(c1)[nH]c1ccc(Cl)cc12` (stereo unspecified), the max response with NIH3T3 [1] is 1.25% and 0.838%. For the same compound, the outcome with HACAT and in the experiment on HEK293T was inactive. Further, the Potency entry in the experiment on MCC-13, in the experiment on MKL-1, with MKL-2 and with UISO was “inactive” each time.

As for `Nc1cc(-c2ccncc2)c[nH]c1=O`, the values for the max response with KB-3-1 and with NIH3T3 [1] were 4.08% and -0.0001%, respectively. Further, the Potency entry with MCC-13, in the experiment on MCC-26, with MKL-1 and with UISO was “inactive” throughout.

In the case of `C=CCCCCCCCCC(=O)O`, the max response is 1.18% in the experiment with KB-3-1 and 0.287% in the experiment on NIH3T3 [1]. The compound was classed as inactive with HEK293T. Moreover, the Potency entry in the experiment with MCC-13, in the experiment on MCC-26, in the experiment on MKL-1, with MKL-2 and with UISO was “inactive” each time.

As to `Cc1cc(O)c2ccccc2c1O`, the max response in the experiment with KB-3-1 was 6.5%. Also, in the experiment on HACAT, the outcome was inactive. In addition, in the experiment with MCC-13, the Potency result is “inactive”. Besides, the Potency with MKL-1 was 21.1 µM (active).

The record behind these values is PubChem BioAssay (NCATS).
